# Data as given in PubChem BioAssay.
# Activity calls are given as the source filed them.
# Legend:
# [1] = tested on: PRMT1 (protein arginine N-methyltransferase 1); test: small molecules binding arginine methyltransferase PRMT1 – biochemical, small-molecule microarray, 635 nm fluorescence, primary screen (AID 1088); conditions: higher = more signal;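 further: binding of Prmt1 protein to compounds spotted on small-molecule microarray slides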
# [2] = growth effects on S. cerevisiae YJM789 – YJM789 clinical isolate, OD600, 24 h, basal, primary screen (AID 1089); conditions: higher = more signal, called active from +8 up or from −8 down;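 further: growth of clinical yeast isolate S. cerevisiae YJM 789 seeded 1000 cells per well; test concentration not given here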
# [3] = S. pombe growth modifiers, basal conditions – strain 972, OD600, 24 h, no modulator, primary screen (AID 1090);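 further: basal condition with compound alone and no growth modifier present; test concentration not given here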; conditions: S. pombe 972 growth, higher = more signal, called active from +8 up or from −8 down
# [4] = budding yeast growth modifiers under rapamycin – strain BY4716, OD600, 96 h, primary screen (AID 1091); further: test concentration not given here; conditions: S. cerevisiae BY4716 + rapamycin, higher = more signal, called active from +8 up or from −8 down
# [5] = molecular target: Torsin-1A-interacting protein 2 (Homo sapiens) (UniProt Q8NFQ8); test: small molecules binding lysate-expressed LULL1 – cell lysate, human LULL1 lysate, 635/667 nm fluorescence, primary screen (AID 1092); conditions: small-molecule microarray, hLULL1 lysate binding, 635 nm fluorescence; higher = more signal;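 further: probe is lysate of COS7 cells overexpressing human LULL1; score merges per-feature 667 nm fluorescence with signal-to-noise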
# [6] = optical density change of DRC41 E. coli – strain DRC41, OD650, 24 h, E. coli filamentation project, primary screen (AID 1093);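 further: MC1000 strain lacking acrAB efflux and sulA so SOS filamentation is blocked; test concentration not given here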; conditions: E. coli DRC41 growth, higher = more signal, called active from +8 up or from −8 down
# [7] = probe aLefty2 binding to arrayed compounds – biochemical, biotinylated probe, 635/667 nm fluorescence, primary screen (AID 1094); conditions: small-molecule microarray, higher = more signal;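 further: score merges spot fluorescence near 667 nm with spot signal-to-noise ratio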
# [8] = tested on: Noggin (protein binding on small-molecule microarray); test: small molecules binding Noggin protein – biochemical, 635/667 nm fluorescence, primary screen (AID 1095); conditions: 635 nm fluorescence, higher = more signal;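 further: score merges 667 nm feature fluorescence with signal to noise over triplicate slides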
# [9] = molecular target: Neurogenic locus notch homolog protein 3 (Homo sapiens) (UniProt Q9UM47); test: small molecules binding NOTCH3 protein – biochemical, 635/667 nm fluorescence, primary screen (AID 1096); conditions: small-molecule microarray, 635 nm fluorescence, higher = more signal
# [10] = probe aEGFR binding to arrayed compounds – biochemical, biotinylated probe, 635/667 nm fluorescence, primary screen (AID 1097); conditions: small-molecule microarray, higher = more signal;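 further: probe is a biotinylated anti-EGFR antibody binding compounds printed on slides; score combines fluorescence near 667 nm and signal to noise of each spot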
# [11] = tested on: Plasmodium falciparum Sir2 (PF13_0152, Sir2A); test: Plasmodium falciparum Sir2A binding compounds – biochemical, small-molecule microarray, 635 nm fluorescence, primary screen (AID 1098); conditions: fluorescence 635 nm, higher = more signal;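 further: score merges spot fluorescence intensity with its signal-to-noise ratio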
# [12] = probe aDKK1 binding to arrayed compounds – biochemical, biotinylated probe, 635/667 nm fluorescence, primary screen (AID 1099); conditions: small-molecule microarray, higher = more signal;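 further: score merges 667nm spot fluorescence with signal to noise across triplicate slides; reference of the scale not given here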
# [13] = probe aCHRDL2 binding to arrayed compounds – biochemical, biotinylated probe, 635/667 nm fluorescence, primary screen (AID 1100); conditions: small-molecule microarray, higher = more signal
# [14] = change in splice reporter luminescence, either direction, cell-based, HEK293, spliceosome inhibition project, primary screen (AID 1101); conditions: HEK293 splicing luciferase reporter, 24 h, higher = more signal, called active from +8 up or from −8 down;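 further: HEK293 cells carrying a splicing-competent luciferase reporter gene; test concentration not given here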
# [15] = molecular target: Fibroblast growth factor 10 (Homo sapiens) (UniProt O15520); test: compounds binding fibroblast growth factor 10 – biochemical, small-molecule microarray, 635 nm fluorescence, primary screen (AID 1102); conditions: FGF10 binding, fluorescence 635 nm, higher = more signal
# [16] = tested on: glycogen synthase kinase-3 (GSK3A per assay name; protocol says GSK3B); test: compounds binding glycogen synthase kinase-3 – biochemical, small-molecule microarray, 635 nm fluorescence, GSK3A, primary screen (AID 1103); conditions: fluorescence 635 nm, higher = more signal; further: the record names both GSK3A and GSK3B
# [17] = molecular target: Epidermal growth factor receptor (Homo sapiens) (UniProt P00533); test: compounds binding epidermal growth factor receptor – biochemical, small-molecule microarray, 635 nm fluorescence, primary screen (AID 1104); conditions: EGFR binding, higher = more signal;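 further: score merges 667 nm emission intensity with spot signal to noise over triplicate slides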
# [18] = molecular target: Follistatin-related protein 3 (Homo sapiens) (UniProt O95633); test: compounds binding follistatin-related protein 3 – biochemical, small-molecule microarray, 635 nm fluorescence, primary screen (AID 1105); conditions: FSTL3 binding, higher = more signal;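 further: score merges emission near 667 nm and signal to noise per printed spot across three slides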
# [19] = molecular target: Dickkopf-related protein 1 (Homo sapiens) (UniProt O94907); test: small molecules binding DKK1 protein – biochemical, small-molecule microarray, 635 nm fluorescence scan, primary screen (AID 1106); conditions: higher = more signal;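 further: score merges emission near 667 nm with signal to noise over three replicate slides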
# [20] = tested on: Inhibin beta A chain (activin A); test: small molecules binding activin A – biochemical, small-molecule microarray, 635 nm fluorescence scan, primary screen (AID 1107); conditions: INHBA, higher = more signal;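 further: mouse activin A protein probed at 4.33 µg/mL on printed slides; score merges bound-protein fluorescence near 667 nm with spot signal-to-noise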
# Chain of Torsin-1A-interacting protein 2 (Homo sapiens) (Q8NFQ8 whole entry, looked up): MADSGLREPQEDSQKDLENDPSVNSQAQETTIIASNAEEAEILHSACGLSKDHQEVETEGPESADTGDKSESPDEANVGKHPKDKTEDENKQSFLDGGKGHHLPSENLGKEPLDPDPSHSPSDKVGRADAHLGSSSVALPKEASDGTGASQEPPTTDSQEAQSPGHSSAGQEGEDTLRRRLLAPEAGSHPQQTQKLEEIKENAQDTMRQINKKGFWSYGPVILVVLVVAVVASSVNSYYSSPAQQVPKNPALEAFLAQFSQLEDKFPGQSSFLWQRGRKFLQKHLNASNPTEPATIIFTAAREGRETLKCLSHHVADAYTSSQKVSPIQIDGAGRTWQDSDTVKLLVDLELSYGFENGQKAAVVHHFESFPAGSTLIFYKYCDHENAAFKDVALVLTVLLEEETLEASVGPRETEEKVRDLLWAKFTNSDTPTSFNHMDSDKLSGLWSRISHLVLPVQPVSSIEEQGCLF
# Chain of Follistatin-related protein 3 (Homo sapiens) (O95633 whole entry, looked up): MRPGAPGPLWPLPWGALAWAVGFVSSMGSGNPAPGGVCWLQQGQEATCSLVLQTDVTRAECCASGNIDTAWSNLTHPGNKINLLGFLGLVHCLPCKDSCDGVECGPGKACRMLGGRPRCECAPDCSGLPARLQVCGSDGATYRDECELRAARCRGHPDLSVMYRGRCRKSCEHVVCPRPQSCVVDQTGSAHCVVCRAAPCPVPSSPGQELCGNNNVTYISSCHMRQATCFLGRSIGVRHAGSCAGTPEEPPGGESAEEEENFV
# Chain of Fibroblast growth factor 10 (Homo sapiens) (O15520 whole entry, looked up): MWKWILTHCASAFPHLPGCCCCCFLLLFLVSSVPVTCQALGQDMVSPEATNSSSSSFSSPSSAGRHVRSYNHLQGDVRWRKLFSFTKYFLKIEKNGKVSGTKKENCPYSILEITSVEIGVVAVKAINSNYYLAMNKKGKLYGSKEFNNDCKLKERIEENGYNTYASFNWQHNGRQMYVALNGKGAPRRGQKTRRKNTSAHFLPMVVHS
# Chain of Neurogenic locus notch homolog protein 3 (Homo sapiens) (Q9UM47 whole entry, looked up): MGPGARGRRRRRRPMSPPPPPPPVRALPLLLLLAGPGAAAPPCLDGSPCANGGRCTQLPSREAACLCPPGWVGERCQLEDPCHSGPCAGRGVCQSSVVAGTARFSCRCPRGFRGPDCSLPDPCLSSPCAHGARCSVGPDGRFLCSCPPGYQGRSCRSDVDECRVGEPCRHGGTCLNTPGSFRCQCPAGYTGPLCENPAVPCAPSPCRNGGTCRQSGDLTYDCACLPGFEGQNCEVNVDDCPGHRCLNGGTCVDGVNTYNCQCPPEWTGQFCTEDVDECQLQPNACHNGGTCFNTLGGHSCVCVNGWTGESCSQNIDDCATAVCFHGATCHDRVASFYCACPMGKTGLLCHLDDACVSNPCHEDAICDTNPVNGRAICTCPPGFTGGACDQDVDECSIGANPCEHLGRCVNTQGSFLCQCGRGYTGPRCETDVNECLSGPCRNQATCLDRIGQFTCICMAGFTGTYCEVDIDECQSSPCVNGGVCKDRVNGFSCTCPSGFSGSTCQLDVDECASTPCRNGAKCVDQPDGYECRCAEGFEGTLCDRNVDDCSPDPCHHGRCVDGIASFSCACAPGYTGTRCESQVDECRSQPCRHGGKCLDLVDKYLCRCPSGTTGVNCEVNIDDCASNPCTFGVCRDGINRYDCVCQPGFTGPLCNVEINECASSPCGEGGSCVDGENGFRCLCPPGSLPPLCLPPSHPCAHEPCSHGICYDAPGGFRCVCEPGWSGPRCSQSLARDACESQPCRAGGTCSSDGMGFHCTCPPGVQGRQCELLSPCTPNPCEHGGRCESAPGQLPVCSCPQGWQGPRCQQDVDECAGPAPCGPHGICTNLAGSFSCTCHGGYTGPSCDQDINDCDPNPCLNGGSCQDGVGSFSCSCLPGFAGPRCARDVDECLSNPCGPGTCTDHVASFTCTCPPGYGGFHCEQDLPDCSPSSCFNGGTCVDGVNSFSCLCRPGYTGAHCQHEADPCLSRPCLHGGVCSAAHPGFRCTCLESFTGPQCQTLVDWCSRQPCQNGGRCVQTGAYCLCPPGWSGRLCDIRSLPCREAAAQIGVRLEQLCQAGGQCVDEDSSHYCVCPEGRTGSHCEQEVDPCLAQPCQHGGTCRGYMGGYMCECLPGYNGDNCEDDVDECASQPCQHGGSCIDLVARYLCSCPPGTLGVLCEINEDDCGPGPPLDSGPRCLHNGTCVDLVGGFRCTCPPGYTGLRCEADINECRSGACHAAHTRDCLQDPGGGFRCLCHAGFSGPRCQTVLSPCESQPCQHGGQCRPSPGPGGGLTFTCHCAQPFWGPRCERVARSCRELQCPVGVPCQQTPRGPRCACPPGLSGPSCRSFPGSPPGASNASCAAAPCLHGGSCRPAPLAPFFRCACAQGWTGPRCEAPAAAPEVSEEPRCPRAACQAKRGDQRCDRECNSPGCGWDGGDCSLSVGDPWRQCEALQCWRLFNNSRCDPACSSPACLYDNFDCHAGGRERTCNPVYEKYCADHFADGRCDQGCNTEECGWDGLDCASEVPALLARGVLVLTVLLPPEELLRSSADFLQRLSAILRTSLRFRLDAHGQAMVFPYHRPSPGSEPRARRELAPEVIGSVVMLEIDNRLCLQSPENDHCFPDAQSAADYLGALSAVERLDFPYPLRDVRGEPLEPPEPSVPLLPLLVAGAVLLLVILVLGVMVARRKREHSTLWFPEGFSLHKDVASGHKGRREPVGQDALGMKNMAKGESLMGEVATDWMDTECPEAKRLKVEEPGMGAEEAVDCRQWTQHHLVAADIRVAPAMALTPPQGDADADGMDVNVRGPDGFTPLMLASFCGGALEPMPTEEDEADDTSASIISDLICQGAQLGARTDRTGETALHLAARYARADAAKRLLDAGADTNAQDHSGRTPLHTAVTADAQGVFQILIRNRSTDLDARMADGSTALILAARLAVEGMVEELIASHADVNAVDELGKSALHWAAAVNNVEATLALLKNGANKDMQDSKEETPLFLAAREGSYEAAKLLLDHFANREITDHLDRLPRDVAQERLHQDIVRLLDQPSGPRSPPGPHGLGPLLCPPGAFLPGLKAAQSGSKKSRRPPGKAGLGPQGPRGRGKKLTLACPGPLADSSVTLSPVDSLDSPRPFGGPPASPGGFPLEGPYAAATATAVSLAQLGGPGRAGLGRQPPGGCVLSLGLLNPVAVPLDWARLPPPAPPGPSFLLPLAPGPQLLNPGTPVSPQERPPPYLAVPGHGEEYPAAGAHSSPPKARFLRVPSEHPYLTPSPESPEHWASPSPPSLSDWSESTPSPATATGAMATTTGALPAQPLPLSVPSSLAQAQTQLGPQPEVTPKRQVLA
# Chain of Epidermal growth factor receptor (Homo sapiens) (P00533 whole entry, looked up): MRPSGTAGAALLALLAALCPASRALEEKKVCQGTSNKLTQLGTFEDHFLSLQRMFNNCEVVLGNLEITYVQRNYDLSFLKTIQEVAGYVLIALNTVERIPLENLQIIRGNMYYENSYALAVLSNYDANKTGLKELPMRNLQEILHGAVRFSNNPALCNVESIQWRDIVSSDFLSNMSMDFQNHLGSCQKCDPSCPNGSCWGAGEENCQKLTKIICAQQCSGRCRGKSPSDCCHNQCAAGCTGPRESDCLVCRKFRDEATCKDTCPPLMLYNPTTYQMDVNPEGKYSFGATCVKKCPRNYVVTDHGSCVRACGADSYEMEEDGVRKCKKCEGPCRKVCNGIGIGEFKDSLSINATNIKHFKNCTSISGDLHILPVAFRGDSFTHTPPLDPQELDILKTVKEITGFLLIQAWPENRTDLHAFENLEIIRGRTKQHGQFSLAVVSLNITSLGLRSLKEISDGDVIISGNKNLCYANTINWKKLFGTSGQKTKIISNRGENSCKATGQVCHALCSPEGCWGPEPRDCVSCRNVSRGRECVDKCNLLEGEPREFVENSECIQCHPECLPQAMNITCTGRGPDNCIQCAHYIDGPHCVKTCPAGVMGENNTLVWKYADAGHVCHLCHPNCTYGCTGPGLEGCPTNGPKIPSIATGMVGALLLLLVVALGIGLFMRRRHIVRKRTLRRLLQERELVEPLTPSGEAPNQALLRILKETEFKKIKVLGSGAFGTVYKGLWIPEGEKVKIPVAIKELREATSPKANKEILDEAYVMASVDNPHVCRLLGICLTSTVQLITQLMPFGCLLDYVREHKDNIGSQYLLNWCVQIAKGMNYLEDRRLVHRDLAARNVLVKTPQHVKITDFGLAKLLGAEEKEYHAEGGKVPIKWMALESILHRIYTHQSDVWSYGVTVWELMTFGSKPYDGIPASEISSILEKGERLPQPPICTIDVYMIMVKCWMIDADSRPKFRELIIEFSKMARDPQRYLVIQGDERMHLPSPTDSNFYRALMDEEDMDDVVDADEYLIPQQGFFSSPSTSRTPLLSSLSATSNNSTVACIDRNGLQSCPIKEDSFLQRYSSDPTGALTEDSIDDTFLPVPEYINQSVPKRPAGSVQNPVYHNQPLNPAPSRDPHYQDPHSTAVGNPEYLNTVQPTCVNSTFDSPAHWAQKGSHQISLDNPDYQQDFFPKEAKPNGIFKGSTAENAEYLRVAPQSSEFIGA
# Chain of Dickkopf-related protein 1 (Homo sapiens) (O94907 whole entry, looked up): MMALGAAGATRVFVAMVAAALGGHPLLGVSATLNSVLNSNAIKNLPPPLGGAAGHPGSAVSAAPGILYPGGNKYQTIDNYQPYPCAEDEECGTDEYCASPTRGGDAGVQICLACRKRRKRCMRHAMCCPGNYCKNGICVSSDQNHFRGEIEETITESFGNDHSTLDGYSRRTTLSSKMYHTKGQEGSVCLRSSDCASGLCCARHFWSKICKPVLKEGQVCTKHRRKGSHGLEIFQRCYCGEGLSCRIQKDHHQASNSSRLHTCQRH
Structure (SMILES),composite z-score [1],z-score [2],z-score [3],z-score [4],composite z-score [5],z-score [6],composite z-score [7],composite z-score [8],composite z-score [9],composite z-score [10],composite z-score [11],composite z-score [12],composite z-score [13],z-score [14],composite z-score [15],composite z-score [16],composite z-score [17],composite z-score [18],composite z-score [19],composite z-score [20]
COCCOC(=O)N1C(=O)[C@@]2(c3ccccc31)[C@H](C(N)=O)[C@H]1C(=O)O[C@H](c3ccccc3)[C@H](c3ccccc3)N1[C@@H]2c1ccccc1OCCO,1.53,0.438 (inactive),-0.142 (inactive),3.11 (inactive),1.84,1.24 (inactive),0.16,1.32,1.12,0.261,1.31,0.756,0.799,-0.0592 (inactive),1.23,0.98,0.483,0.584,0.516,0.617
COCCCNC(=O)[C@]1(CCC(=O)OC(C)(C)C)N=C(c2ccc(OCCCO)cc2)O[C@@H]1c1ccccc1N=[N+]=[N-],1.54,-0.376 (inactive),-1.22 (inactive),0.719 (inactive),3.81,0.619 (inactive),0.0979,0.778,1.11,0.134,1.31,0.314,0.999,-1.14 (inactive),1.29,1.33,0.287,1.06,0.0998,0.772
CC(C)=CCCC(C)=CCON=C1[C@H]2CCn3c(=O)n(Cc4cc5c(cc4Cl)OCO5)c(=O)n3[C@H]2[C@H](O)[C@@H]2O[C@H]12,-0.477,0.175 (inactive),-0.105 (inactive),0.545 (inactive),-0.658,-0.996 (inactive),0.0392,0.482,0.554,0.112,0.398,-0.277,-0.248,-0.696 (inactive),0.427,0.173,0.984,0.677,0.472,1.27
CCOC(=O)[C@H](CC(C)C)NC(=O)CCC1CC(OC(=O)NCCc2ccc(F)cc2)CC2(CCCC(COC(=O)NCc3ccccc3)O2)O1 (stereo not given in full),1.57,-0.341 (inactive),-0.265 (inactive),0.707 (inactive),2.24,-0.206 (inactive),-0.0778,1.46,0.828,0.0338,0.859,-0.273,-0.29,-1.19 (inactive),1.39,0.808,0.907,1.01,0.89,-0.198
CC(=O)OC[C@H]1O[C@H](CCON=C(C)CCC(=O)OC[C@H]2O[C@H](C#Cc3ccccc3)C=C[C@@H]2Oc2ccc(C)cc2)C=C[C@@H]1OC(C)=O,0.269,-0.465 (inactive),-0.0797 (inactive),-0.579 (inactive),0.719,0.554 (inactive),-0.181,0.465,-0.0894,0.0567,0.825,-0.304,-0.632,-0.35 (inactive),0.167,-0.219,0.259,0.521,0.495,0.659
